In ChEMBL document CHEMBL3988442, “University of Dundee, Small-Polar-MMV Screening Library” (2021) one finds Percent Effect data, which are given here for eleven compounds.

For some of these results: Entries with a potency or affinity are not part of this list.

What all share (parameters): scale not given: direction of the effect not stated beside the values
For assay [1], the target named is Protein translocase subunit SecA (Escherichia coli (strain K12)) (UniProt P10408). Description: Assay to Identify E. coli SecA ATPase Inhibitors. The assay is classed as functional. Particulars: 30 µM.
The target of assay [2] is T1, Ubiquitin-activating enzyme e1, putative (Leishmania donovani (strain BPK282A1)) (UniProt E9BSI1).
T1 sequence (whole entry): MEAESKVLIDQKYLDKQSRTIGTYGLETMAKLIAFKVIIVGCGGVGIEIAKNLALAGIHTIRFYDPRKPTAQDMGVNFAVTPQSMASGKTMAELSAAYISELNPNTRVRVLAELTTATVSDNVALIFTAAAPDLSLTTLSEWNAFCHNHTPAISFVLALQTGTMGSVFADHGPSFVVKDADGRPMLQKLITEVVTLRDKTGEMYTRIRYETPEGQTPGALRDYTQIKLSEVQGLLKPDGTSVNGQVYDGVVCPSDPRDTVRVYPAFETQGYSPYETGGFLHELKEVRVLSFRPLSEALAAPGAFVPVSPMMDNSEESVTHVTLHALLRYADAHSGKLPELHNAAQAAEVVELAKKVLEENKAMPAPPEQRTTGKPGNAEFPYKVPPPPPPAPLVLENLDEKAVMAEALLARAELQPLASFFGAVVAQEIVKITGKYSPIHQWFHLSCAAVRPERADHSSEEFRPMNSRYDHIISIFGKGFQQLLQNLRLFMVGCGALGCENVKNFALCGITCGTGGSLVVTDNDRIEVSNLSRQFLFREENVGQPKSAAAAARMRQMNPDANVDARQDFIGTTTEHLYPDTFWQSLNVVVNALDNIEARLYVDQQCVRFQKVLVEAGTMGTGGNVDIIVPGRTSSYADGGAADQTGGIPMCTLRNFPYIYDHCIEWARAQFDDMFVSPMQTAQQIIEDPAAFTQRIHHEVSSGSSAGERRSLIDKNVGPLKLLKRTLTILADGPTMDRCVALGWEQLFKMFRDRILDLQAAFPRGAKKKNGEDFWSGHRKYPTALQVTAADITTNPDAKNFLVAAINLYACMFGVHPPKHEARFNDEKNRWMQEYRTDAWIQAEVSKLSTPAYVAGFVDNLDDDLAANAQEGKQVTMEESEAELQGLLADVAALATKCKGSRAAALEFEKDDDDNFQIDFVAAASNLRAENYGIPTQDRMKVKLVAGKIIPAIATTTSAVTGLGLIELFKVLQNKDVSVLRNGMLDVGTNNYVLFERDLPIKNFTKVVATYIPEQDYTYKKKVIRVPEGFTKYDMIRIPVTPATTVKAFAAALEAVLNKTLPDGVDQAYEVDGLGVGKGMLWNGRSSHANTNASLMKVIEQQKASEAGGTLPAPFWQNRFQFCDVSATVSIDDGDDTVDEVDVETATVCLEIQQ
Put plainly: Leishmania donovani Ubiquitin Activating Enzyme (LdE1). The assay is classed as functional. Particulars: 30 µM.

Assay [3] deals with AMP-activated protein kinase, AMPK (Homo sapiens) (UniProt P54646+O43741+P54619+Q9UGJ0+Q9Y478+Q13131+Q9UGI9). Description: AMP-dependent Kinase enzyme assay. An in vitro enzyme assay that detects ADP turnover that is directly proportional to AMPK activity. This uses naive AMPK that is activated during the assay with MK-8722. The assay is classed as functional. Particulars: 30 µM.

Assay [4] has as its target Sialic acid-binding Ig-like lectin 9 (Homo sapiens) (UniProt Q9Y336). Description: Hs-Siglec9 ALPHAscreen SOP 20170721. Particulars: 10 µM. In general terms: In Alpha technology, singlet oxygen from a donor bead excites a nearby acceptor bead.
A further assay has as its system Trypanosoma cruzi. Put plainly: Trypanosoma cruzi phosphomannomutase and mannose-1-phosphate guanylyltransferase assay. In kind it is functional. Particulars: 10 µM.
The target of assay [5] is T2, Arginase-2, mitochondrial (Homo sapiens) (UniProt P78540).
T2 sequence (whole entry): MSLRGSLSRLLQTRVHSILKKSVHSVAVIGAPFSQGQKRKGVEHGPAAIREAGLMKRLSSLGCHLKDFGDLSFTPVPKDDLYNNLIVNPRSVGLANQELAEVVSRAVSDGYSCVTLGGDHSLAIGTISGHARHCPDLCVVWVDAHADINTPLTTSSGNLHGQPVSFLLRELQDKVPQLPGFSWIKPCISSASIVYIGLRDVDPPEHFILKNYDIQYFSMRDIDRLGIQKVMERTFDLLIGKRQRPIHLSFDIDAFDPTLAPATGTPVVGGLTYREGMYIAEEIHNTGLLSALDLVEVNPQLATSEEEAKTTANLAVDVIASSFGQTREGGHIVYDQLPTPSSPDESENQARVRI
Description: in vitro enzyme assay to detect the production of urea directly proportional to the activity of Arginase II. Further: in the data most compounds retested in dose-response had high values. Particulars: 33.3 µM. The assay is classed as functional.

In assay [6] the target is T3, Proteasome subunit beta (Trypanosoma cruzi) (UniProt O96673).
T3 sequence (whole entry): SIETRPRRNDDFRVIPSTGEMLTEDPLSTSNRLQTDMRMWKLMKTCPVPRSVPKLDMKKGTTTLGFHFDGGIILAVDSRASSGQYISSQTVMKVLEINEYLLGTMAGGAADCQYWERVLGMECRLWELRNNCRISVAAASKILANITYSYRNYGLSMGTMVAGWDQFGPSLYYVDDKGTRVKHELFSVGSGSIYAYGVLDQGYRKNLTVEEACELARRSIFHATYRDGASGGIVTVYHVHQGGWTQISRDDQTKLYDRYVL
Description: Trypanosoma cruzi proteasome chymotrypsin-like activity (TcProtChymo) assay. Further: in the data most compounds retested in dose-response had high values. The assay is classed as functional. Particulars: 9.37 µM.

The next assay is filed under the species Homo sapiens. Put plainly: To identify inhibition of the IFN signalling (Jak-Stat) pathway via expression of an eGFP reporter gene under the control of an IFN-stimulated response element (ISRE) containing MxA promoter. In kind it is functional. Particulars: 30 µM.
In assay [7] the target is T4, Tyrosyl-tRNA synthetase, putative (Trypanosoma cruzi (strain CL Brener)) (UniProt Q4DSP6).
T4 sequence (whole entry): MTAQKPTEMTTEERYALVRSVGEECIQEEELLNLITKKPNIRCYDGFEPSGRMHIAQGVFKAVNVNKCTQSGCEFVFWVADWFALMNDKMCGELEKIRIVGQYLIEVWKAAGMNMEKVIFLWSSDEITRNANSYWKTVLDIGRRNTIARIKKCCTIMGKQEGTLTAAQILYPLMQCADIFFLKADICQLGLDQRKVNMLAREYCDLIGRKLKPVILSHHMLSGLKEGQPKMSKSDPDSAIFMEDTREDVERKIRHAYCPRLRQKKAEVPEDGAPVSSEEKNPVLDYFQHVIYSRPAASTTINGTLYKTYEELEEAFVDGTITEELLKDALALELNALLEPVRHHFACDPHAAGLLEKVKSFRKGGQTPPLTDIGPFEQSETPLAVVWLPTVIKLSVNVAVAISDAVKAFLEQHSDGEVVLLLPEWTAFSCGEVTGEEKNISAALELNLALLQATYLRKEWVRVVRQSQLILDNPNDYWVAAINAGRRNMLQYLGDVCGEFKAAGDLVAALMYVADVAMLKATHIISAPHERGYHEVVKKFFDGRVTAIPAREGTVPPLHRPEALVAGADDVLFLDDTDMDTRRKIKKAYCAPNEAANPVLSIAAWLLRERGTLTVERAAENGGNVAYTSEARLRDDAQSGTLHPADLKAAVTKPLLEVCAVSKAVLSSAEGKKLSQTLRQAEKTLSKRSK
Put plainly: Trypanosoma cruzi tyrosyl tRNA synthetase (TcYRS) _High Tyrosine SOP. Further: in the data most compounds retested in dose-response had high values. In kind it is functional. Particulars: 30 µM.

In assay [8] the target is T4, Tyrosyl-tRNA synthetase, putative (Trypanosoma cruzi (strain CL Brener)). Put plainly: Trypanosoma cruzi tyrosyl tRNA synthetase (TcYRS) SOP. The assay is classed as functional. Particulars: 30 µM.
Assay [9] deals with Chromo domain-containing protein 1 (Saccharomyces cerevisiae (strain ATCC 204508 / S288c) (Baker's yeast)) (UniProt P32657). Put plainly: ScCHD-1 Enzyme Inhibition Assay. Further: in the data most compounds retested in dose-response had high values. The assay is classed as functional. Particulars: 30 µM.
Sequence of Chromo domain-containing protein 1 (Saccharomyces cerevisiae (strain ATCC 204508 / S288c) (Baker's yeast)) (P32657 whole entry, the tested form may be a part): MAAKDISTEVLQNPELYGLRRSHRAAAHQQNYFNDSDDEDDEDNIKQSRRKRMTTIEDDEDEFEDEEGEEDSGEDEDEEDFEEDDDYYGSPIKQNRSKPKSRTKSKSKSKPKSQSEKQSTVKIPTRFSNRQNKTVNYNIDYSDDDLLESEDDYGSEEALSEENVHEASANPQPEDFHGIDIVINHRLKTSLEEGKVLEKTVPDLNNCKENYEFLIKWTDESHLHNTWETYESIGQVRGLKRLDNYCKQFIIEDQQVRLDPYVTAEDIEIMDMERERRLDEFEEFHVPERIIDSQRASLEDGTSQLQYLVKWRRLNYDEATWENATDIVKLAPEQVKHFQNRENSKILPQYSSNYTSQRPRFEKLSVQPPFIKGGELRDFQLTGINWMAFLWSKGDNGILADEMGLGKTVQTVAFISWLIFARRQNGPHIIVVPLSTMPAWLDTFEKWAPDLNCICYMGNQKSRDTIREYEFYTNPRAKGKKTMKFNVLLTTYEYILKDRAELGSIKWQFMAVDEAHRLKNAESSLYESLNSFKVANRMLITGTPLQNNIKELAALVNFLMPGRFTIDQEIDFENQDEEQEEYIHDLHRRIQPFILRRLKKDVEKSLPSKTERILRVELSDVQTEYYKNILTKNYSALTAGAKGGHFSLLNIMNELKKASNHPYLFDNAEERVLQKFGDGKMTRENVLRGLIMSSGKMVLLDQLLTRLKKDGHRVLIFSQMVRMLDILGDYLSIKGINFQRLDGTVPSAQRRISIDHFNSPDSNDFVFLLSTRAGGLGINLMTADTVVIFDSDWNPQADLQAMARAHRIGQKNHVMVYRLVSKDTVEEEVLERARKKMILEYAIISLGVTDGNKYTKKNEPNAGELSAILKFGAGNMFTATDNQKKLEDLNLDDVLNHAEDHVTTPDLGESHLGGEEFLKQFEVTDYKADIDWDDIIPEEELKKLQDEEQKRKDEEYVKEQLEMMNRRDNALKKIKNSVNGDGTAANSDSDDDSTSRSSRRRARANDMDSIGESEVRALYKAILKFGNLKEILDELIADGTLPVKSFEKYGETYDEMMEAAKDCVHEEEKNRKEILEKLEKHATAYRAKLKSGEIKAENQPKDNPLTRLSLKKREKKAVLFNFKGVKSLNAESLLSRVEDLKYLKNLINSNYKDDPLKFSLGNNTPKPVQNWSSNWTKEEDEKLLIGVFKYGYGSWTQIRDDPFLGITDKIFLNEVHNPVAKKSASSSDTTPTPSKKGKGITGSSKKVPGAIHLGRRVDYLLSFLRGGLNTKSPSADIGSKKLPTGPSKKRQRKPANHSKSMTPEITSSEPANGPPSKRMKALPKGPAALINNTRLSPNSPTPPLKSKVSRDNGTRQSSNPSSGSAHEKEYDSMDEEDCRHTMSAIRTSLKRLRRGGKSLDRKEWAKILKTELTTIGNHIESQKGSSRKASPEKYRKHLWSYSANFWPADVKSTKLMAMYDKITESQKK

Sequence of Protein translocase subunit SecA (Escherichia coli (strain K12)) (P10408 whole entry): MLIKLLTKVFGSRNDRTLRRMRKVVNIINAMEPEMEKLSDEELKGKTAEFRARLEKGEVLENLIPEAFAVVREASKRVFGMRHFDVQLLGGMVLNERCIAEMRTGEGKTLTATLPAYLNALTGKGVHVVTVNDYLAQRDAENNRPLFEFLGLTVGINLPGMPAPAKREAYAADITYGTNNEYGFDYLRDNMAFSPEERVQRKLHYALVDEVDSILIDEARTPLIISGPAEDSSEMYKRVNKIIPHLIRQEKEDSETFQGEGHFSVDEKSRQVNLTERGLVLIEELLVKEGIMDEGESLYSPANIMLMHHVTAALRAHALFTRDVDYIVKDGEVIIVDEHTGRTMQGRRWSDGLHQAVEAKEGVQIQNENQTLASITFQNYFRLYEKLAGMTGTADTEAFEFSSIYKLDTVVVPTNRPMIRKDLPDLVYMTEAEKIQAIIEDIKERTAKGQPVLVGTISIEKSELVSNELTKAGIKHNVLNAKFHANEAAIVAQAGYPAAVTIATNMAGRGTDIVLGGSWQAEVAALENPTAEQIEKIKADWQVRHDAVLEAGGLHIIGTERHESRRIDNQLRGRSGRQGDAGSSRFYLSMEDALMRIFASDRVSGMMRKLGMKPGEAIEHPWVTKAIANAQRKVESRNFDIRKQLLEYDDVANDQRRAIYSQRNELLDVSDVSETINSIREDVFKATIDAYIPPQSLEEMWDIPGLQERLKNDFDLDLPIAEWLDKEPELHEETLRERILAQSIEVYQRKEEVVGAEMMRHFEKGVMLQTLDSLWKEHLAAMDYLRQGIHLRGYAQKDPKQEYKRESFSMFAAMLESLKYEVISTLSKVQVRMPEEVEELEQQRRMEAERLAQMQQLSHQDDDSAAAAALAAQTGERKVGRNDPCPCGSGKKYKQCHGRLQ
Sequence of Sialic acid-binding Ig-like lectin 9 (Homo sapiens) (Q9Y336 whole entry): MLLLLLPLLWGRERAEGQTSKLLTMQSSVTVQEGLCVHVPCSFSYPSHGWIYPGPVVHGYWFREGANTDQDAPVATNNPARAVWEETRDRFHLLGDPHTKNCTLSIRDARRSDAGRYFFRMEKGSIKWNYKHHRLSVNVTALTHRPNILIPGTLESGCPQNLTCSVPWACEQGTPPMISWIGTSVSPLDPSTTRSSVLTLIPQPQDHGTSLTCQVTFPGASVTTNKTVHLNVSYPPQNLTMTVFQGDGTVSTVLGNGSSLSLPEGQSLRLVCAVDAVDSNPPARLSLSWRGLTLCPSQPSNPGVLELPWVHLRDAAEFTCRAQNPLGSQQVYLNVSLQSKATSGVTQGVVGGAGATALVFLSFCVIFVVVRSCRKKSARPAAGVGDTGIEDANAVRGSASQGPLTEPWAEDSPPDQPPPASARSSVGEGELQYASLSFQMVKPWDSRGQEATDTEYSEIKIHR

Take `Cn1cnnc1C1CCCN(C(=O)NCCc2ccccc2F)C1` (stereo unspecified): the Percent Effect in assay [1] was -3%; in assay [2], 10.4%; in assay [3], -0.267%; in [4] it was -7.57%; in the assay with Trypanosoma cruzi, 5.97%; in [5] it was 6.53%. Further, the Percent Effect in assay [6] was 6.71%; in the assay listed under Homo sapiens, 11.1%; in assay [7], 3.81%; in assay [8] it was 14.1%; in assay [9], -9.4%.

As to `Cc1nc(C)n(C2CCCN(C(=O)c3ccc(NC4CC4)nc3)C2)n1` (stereo unspecified), the Percent Effect in assay [1] is -2.93%; in [2] it was -5.41%; in [3] it was 2.71%; in assay [4] it was 10.3%; in the assay on Trypanosoma cruzi it was 2.14%; in assay [5] it was -4.25%. Besides, the Percent Effect was -3.77% in assay [6]; 8.24% in the assay listed under Homo sapiens; 1.98% in assay [7]; 6.1% in [8]; 4.04% in assay [9].

Take `c1ccc(-c2nc(CN3CCCC3Cn3cncn3)cs2)cc1` (stereo unspecified): the Percent Effect in assay [1] was -2.21%; in assay [2] it was -17.7%; in assay [3], -1.4%; in assay [4] it was 4.03%; in the assay on Trypanosoma cruzi it was 3.68%; in assay [5], -2.28%. Also, the Percent Effect in [6] is 1.39%; in the assay filed under Homo sapiens it was -16.9%; in assay [7], 4.43%; in [8] it was 3.8%; in assay [9], 25.8%.

Consider `CC(Cn1cccn1)NC(=O)Nc1ccc(F)cc1` (stereo unspecified), for which the Percent Effect in assay [1] was 0.465%; in assay [2] it was 6.94%; in [3] it was -0.867%; in [4] it was -4.43%; with Trypanosoma cruzi it was -5.15%; in [5], 1.77%. Besides, the Percent Effect was 22.1% in [6]; 9.63% in the assay filed under Homo sapiens; 1.05% in assay [7]; 0% in assay [8]; -1.51% in assay [9].

Regarding `CN1C(=O)C[C@@H]2[C@@H]1CCN2S(=O)(=O)Cc1ccccc1`, the Percent Effect in assay [1] was 2.57%; in assay [2], 2.74%; in assay [3], 4.04%; in assay [4], 13.8%; with Trypanosoma cruzi, -0.595%; in [5], 2%. Further, the Percent Effect in [6] was 2.83%; in the assay filed under Homo sapiens it was 1.27%; in [7] it was 3.12%; in [8] it was 3.7%; in assay [9], 6.94%.

With `CN(Cc1cccc(F)c1)C(=O)CN1CCCC1CCc1ccccc1` (stereo unspecified), the Percent Effect in [1] was -3.56%; in assay [2], -7.79%; in [3], 2.67%; in assay [4] it was 4.42%; in the assay on Trypanosoma cruzi it was 3.44%; in assay [5], -1.38%. In addition, the Percent Effect in [6] is 2%; in the assay listed under Homo sapiens it was -5.85%; in assay [7], 1.07%; in assay [8] it was -3.7%; in assay [9], 113%.

`CCc1ccc(C2CCCCCN2Cc2nc(CCOC)no2)o1` (stereo unspecified): the Percent Effect in assay [1] was -1.49%; in assay [2] it was 2.6%; in assay [3], 3.4%; in [4], 5.24%; in the assay on Trypanosoma cruzi, 3.05%; in assay [5], -9.65%. In addition, the Percent Effect in assay [6] is 16.5%; in the assay listed under Homo sapiens, 19.7%; in assay [7], -14%; in assay [8], -18.5%; in assay [9] it was -9.18%.

Turning to `COc1ccc(C(=O)NS(=O)(=O)c2cncc(Br)c2)cc1OC`, the Percent Effect in assay [1] was -6.13%; in assay [2] it was -5.41%; in [3], -4.05%; in assay [4], 9.13%; with Trypanosoma cruzi, -2.51%; in assay [5], 0%. Also, the Percent Effect was 2.07% in assay [6]; 24.4% in the assay listed under Homo sapiens; 2.65% in [7]; 0% in assay [8]; -1.34% in assay [9].

Regarding `CCN1CCN(C(=O)c2nc(C)n(-c3ccccc3Cl)n2)CC1`, the Percent Effect was -9.34% in [1]; 7.89% in assay [2]; -2.25% in [3]; 14.9% in [4]; 5.7% with Trypanosoma cruzi; 2.16% in assay [5]. Further, the Percent Effect is 3.81% in assay [6]; -16.5% in the assay filed under Homo sapiens; 4.43% in [7]; 23.5% in [8]; -7.33% in assay [9].

For the compound `NC(=O)CN1CCCN(C(=O)c2ccn(-c3ccccc3)n2)CC1`, the Percent Effect was 0.801% in [1]; 9.72% in assay [2]; -1.01% in assay [3]; 12.3% in assay [4]; 1.26% in the assay on Trypanosoma cruzi; 9.71% in assay [5]. Moreover, the Percent Effect in assay [6] was 11.9%; in the assay listed under Homo sapiens it was 13.7%; in [7], 5.26%; in assay [8] it was 7.69%; in [9], -4.05%.

For `NC(=O)c1cc(NC(=O)N2CCCCCC2)ccc1F`, the Percent Effect is -2.22% in assay [1]; 16.2% in [2]; 5.3% in assay [3]; 2.48% in assay [4]; 2.15% in the assay on Trypanosoma cruzi; 30.4% in [5]. Further, the Percent Effect in [6] was 11.1%; in the assay listed under Homo sapiens, 44.5%; in assay [7] it was 6.93%; in assay [8] it was 13.4%; in [9], -2.07%.
